Bioassay records deposited in PubChem BioAssay by National Center for Advancing Translational Sciences (NCATS).
HT1080 IDH1KD tx: kills HT-1080 cells with IDH1 knockdown; HT-1080 IDH1 knockdown viability, ATP luminescence, 48 h; Potency, µM (titrated, usually from 46.1 µM), without a hit: at the top dose activity, negative = toxicity, most hits filed as cytotoxic; 2% of 360,000 active; AID 686971;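 note: potency is the fitted concentration of half-maximal effect; 0% = DMSO wells and -100% = cell-free medium wells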
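HT-1080-IDH1KD cells (IDH1 knocked down), 750/well in RPMI with 5% FBS, treated with compound 48 h at 37 degrees C. Viability by CellTiter-Glo luminescence, normalised to DMSO and no-cell wells; concentration-response curves classed.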
TDP1 cell noCPT: qHTS for Inhibitors of human tyrosyl-DNA phosphodiesterase 1 (TDP1): qHTS in cells in absence of CPT. 15% of 420,000 active. Potency, µM (titrated, usually from 46.2 µM), without a hit: at the top dose activity change, negative = growth inhibition, usual class: inhibitors. DT40 Tdp1-/- hTDP1 cells, no CPT, ATP luminescence, 48 h; note: potency is the fitted concentration of half-maximal effect; nearly all actives have a fitted effect of over 55% in size
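Growth of hTDP1-complemented DT40 Tdp1-knockout cells is measured by ATP luminescence after at least 48 hr compound exposure at 37 °C, with DMSO substituting for the 20 nM CPT used in the parallel screen.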
IL-1B inflam inh: inflammasome signaling inhibition, IL-1 beta readout. activity change, % at 57.5 µM. 4.7% of 360,000 active. THP-1 LPS/ATP IL-1B secretion, AlphaLISA, 16 h; active compounds read low; in the data active = activity change below about -50%; inconclusive = mostly about -30% to -49%
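Secreted IL-1B measured by AlphaLISA bead assay after 16 h compound exposure of THP-1 cells; compounds (final up to 57.5 uM) added 1 h before LPS (250 ng/mL) and ATP (1.25 mM) stimulation; lower signal means less secretion.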
HT1080NT lethal: kills 2HG-producing HT-1080-NT fibrosarcoma cells | HT-1080-NT fibrosarcoma viability, CellTiter-Glo ATP luminescence, 48 h | Potency, µM (highest dose often 46.1 µM), inactives show at the top dose activity, negative = less viability, hits mostly cytotoxic | 1.6% of 360,000 active | AID 686970;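 note: NT is the 2HG producing partner of a matched IDH1 knockdown line; potency is the fitted concentration of half-maximal effect; 0% = DMSO-treated cells and -100% = media-only wells without cells; nearly all actives have a fitted effect of over 55% in size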
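Viability of the 2HG-overproducing fibrosarcoma line after 48 hours of compound exposure at 37 degrees C was determined by luminescence with CellTiter-Glo, and concentration-effect curves were then fitted and categorized.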
DT40 TDP1 CPT: growth inhibition of DT40 Tdp1-/-;hTDP1 cells with camptothecin (screen for TDP1 inhibitors); chicken DT40 Tdp1-/-;hTDP1 cells + 20 nM CPT, ATP luminescence, 48 h; Potency, µM (highest dose often 46.2 µM), for the others: top-dose activity change, negative = growth inhibition, most hits filed as inhibitors; AID 686979; 12% of 420,000 active; note: potency is the fitted concentration of half-maximal effect; nearly all actives have a fitted effect of over 55% in size
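Cell growth measured by CellTiter-Glo luminescence after a minimum 48 h, 37 C compound exposure with 20 nM CPT in Tdp1-knockout DT40 cells stably expressing hTDP1, seeded 400/well; qHTS titration format.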
ELG1 DNA repair: ELG1-dependent DNA repair inhibition; HEK293T ELG1-luciferase reporter, luminescence, 16 h; DNA damage induced by 5-fluorouridine; Potency, µM (highest dose often 46.1 µM), for the others: top-dose activity change, negative = inhibition, usual class: inhibitors; 2.3% of 330,000 active; AID 504467; note: potency is the fitted concentration of half-maximal effect; nearly all actives have a fitted effect of over 55% in size
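Cells (2,000 per well) received 5-fluorouridine plus test compound or DMSO and were incubated 16 hr at 37 °C, 5% CO2. Luciferase activity was read by luminescence 30 min after ONE-Glo addition; signal suppression marked inhibition of damage-induced ELG1 function.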
An asterisk follows results filed as active. The list is not random: actives were taken first. Their share in the collection is about 19%. Unless noted, calls come from the whole dose curve; as a rule, active = well fitted curve in the direction sought with a large enough effect; inconclusive = small, poorly fitted or top-dose-only effect, or another doubt; inactive = no such curve, though single readings can be large; an effect the other way counts as inactive or inconclusive. Unless noted, % is set by controls: 0 for no effect and ±100 for the full control effect.

Results for O=C(O)Cn1c(=O)c(F)cn(C2CCCO2)c1=O (stereo not given) ?
HT1080 IDH1KD tx: 3%; TDP1 cell noCPT: 5%; IL-1B inflam inh: 10; HT1080NT lethal: 10%; DT40 TDP1 CPT: -2%; ELG1 DNA repair: 4%

Results for Cc1ccc(C)c(N2CCN(CCCNC(=O)c3cnn(-c4ccccc4Cl)c3C3CCN(C(=O)OC(C)(C)C)CC3)CC2)c1 ?
TDP1 cell noCPT: 4.6µM*; DT40 TDP1 CPT: 4.6µM*

How did COc1cc(=O)n2c(c1C(=O)N(C)Cc1nccs1)CCN(Cc1cccc(F)c1F)CC2 do in these assays?
TDP1 cell noCPT: -10%; DT40 TDP1 CPT: 7%

Results for CCOC(=O)CSC1=C(C#N)C(c2ccc(F)cc2)C(C(C)=O)=C(C)N1 (stereo not given) ?
HT1080 IDH1KD tx: 10%; TDP1 cell noCPT: inconclusive; IL-1B inflam inh: -3; HT1080NT lethal: 1%; DT40 TDP1 CPT: -28%; ELG1 DNA repair: 2%

What do the screens show for `C=C(C)Cn1c(SCCCO)nc2c1c(=O)[nH]c(=O)n2C`?
HT1080 IDH1KD tx: 1%; TDP1 cell noCPT: -10%; IL-1B inflam inh: 12; HT1080NT lethal: -5%; DT40 TDP1 CPT: 2%; ELG1 DNA repair: 9%

How did CCOC(=O)/C(C#N)=C/c1c(N2CCN(c3ccccc3)CC2)nc2c(C)cccn2c1=O do in these assays?
HT1080 IDH1KD tx: 12%; TDP1 cell noCPT: -26%; IL-1B inflam inh: 105; HT1080NT lethal: 15%; DT40 TDP1 CPT: inconclusive; ELG1 DNA repair: -16%

Results for Cc1nc2ccn(Cc3ccco3)c(=O)c2cc1C(=O)NCc1ccccc1F ?
TDP1 cell noCPT: -26%; DT40 TDP1 CPT: -17%

Results for COc1ccc(-c2nnc(NC(=O)c3cccs3)s2)c(OC)c1 ?
HT1080 IDH1KD tx: 17%; TDP1 cell noCPT: 29µM*; IL-1B inflam inh: 0; HT1080NT lethal: 8%; DT40 TDP1 CPT: 16µM*; ELG1 DNA repair: inconclusive

What do the screens show for `Cc1ccc(-c2nn(-c3ccccc3)cc2/C=N/O)cc1`?
HT1080 IDH1KD tx: inconclusive; TDP1 cell noCPT: -13%; IL-1B inflam inh: -81*; HT1080NT lethal: inconclusive; DT40 TDP1 CPT: 21%; ELG1 DNA repair: -2%

How did O=C1Nc2ccccc2/C1=C/c1cccnc1 do in these assays?
HT1080 IDH1KD tx: -21%; TDP1 cell noCPT: inconclusive; IL-1B inflam inh: -65*; HT1080NT lethal: -18%; DT40 TDP1 CPT: inconclusive; ELG1 DNA repair: -6%

What do the screens show for `CC(C)N(C(=O)Cn1cc(S(=O)(=O)Cc2ccc(Br)cc2)c2ccccc21)C(C)C`?
TDP1 cell noCPT: 16µM*; DT40 TDP1 CPT: 23µM*

How did COc1ccc2c(c1)C(=O)C1(CC2)OC1c1cccnc1 (stereo not given) do in these assays?
HT1080 IDH1KD tx: 4%; TDP1 cell noCPT: inconclusive; IL-1B inflam inh: -20; HT1080NT lethal: -2%; DT40 TDP1 CPT: -21%

Results for O=C(CSc1nc(-c2ccccc2)[nH]c1-c1ccccc1)Nc1ccc2c(c1)OCCO2 ?
TDP1 cell noCPT: 9.2µM*; DT40 TDP1 CPT: 10µM*

Results for c1ccc(Oc2ccccn2)cc1 ?
HT1080 IDH1KD tx: 27%; TDP1 cell noCPT: -8%; IL-1B inflam inh: 5; HT1080NT lethal: 26%; DT40 TDP1 CPT: -14%

Results for COC(=O)C[C@H]1CC[C@@H](NC(=O)C2CC2)[C@@H](CO)O1 ?
HT1080 IDH1KD tx: 15%; TDP1 cell noCPT: 14%; IL-1B inflam inh: 52; HT1080NT lethal: 17%; DT40 TDP1 CPT: -4%

What do the screens show for `Cc1cccn2c(=O)nc(SCC(=O)NCc3ccc(F)cc3)nc12`?
HT1080 IDH1KD tx: 8%; TDP1 cell noCPT: -25%; IL-1B inflam inh: 2; HT1080NT lethal: 14%; DT40 TDP1 CPT: -25%; ELG1 DNA repair: 2%

Results for COc1cc2c(cc1NC(=O)CN1CCN(S(=O)(=O)c3ccccc3F)CC1)oc1ccccc12 ?
HT1080 IDH1KD tx: -1%; TDP1 cell noCPT: 21µM*; IL-1B inflam inh: 37; HT1080NT lethal: -2%; DT40 TDP1 CPT: 15µM*; ELG1 DNA repair: 1%

How did COc1ccc(OC)c(C2CC(c3ccccc3)=NN2C(=S)Nc2ccccc2)c1 (stereo not given) do in these assays?
HT1080 IDH1KD tx: inconclusive; TDP1 cell noCPT: 3.7µM*; IL-1B inflam inh: 34; HT1080NT lethal: inconclusive; DT40 TDP1 CPT: 3.7µM*; ELG1 DNA repair: 11%

What do the screens show for `CC(=O)c1ccc(N2CCN(c3ccc(NC(=O)c4cccs4)cc3C(=O)O)CC2)cc1`?
TDP1 cell noCPT: -13%; DT40 TDP1 CPT: -5%

Results for O=C(CC1C[C@H](C(=O)N2CCCCC2)[C@@]2(CCc3ccccc3)c3[nH]c4ccccc4c3CCN2C1=O)NCCCn1ccnc1 (stereo not given in full) ?
HT1080 IDH1KD tx: -10%; TDP1 cell noCPT: inconclusive; IL-1B inflam inh: inconclusive; HT1080NT lethal: -10%; DT40 TDP1 CPT: inconclusive; ELG1 DNA repair: -4%

Results for COc1ccc(C(=O)Nc2ccc(Nc3ccccc3)cc2)cc1[N+](=O)[O-] ?
HT1080 IDH1KD tx: -17%; TDP1 cell noCPT: 21µM*; IL-1B inflam inh: -16; HT1080NT lethal: -26%; DT40 TDP1 CPT: 23µM*; ELG1 DNA repair: inconclusive

How did O=C1C=C(Nc2ccccc2)c2ccccc2C1=O do in these assays?
HT1080 IDH1KD tx: 5.2µM*; TDP1 cell noCPT: 4.6µM*; IL-1B inflam inh: 11; HT1080NT lethal: inconclusive; DT40 TDP1 CPT: 7.3µM*; ELG1 DNA repair: 9.2µM*

Results for O=C(CC1Sc2ccccc2NC1=O)NNc1ccc(Cl)cc1Cl (stereo not given) ?
HT1080 IDH1KD tx: inconclusive; TDP1 cell noCPT: inconclusive; IL-1B inflam inh: -58*; HT1080NT lethal: inconclusive; DT40 TDP1 CPT: inconclusive

Results for Cc1cccc(NC(=O)NCC2CCN(c3ccc(S(=O)(=O)N4CCOCC4)cc3)CC2)c1 ?
HT1080 IDH1KD tx: -11%; TDP1 cell noCPT: inconclusive; IL-1B inflam inh: -12; HT1080NT lethal: -11%; DT40 TDP1 CPT: inconclusive; ELG1 DNA repair: -4%

How did O=C(NCCc1csc(-c2ccccc2)n1)c1ccco1 do in these assays?
HT1080 IDH1KD tx: -3%; TDP1 cell noCPT: inconclusive; IL-1B inflam inh: inconclusive; HT1080NT lethal: 3%; DT40 TDP1 CPT: 18µM*; ELG1 DNA repair: 23%

Results for Cc1ccn2cc(-c3cccc(S(=O)(=O)N4CCCCC4)c3)nc2c1 ?
HT1080 IDH1KD tx: -2%; TDP1 cell noCPT: -21%; IL-1B inflam inh: -29; HT1080NT lethal: -13%; DT40 TDP1 CPT: -25%; ELG1 DNA repair: -10%
